Screens: PubChem, National Center for Advancing Translational Sciences (NCATS)
LDHA inh: qHTS assay for inhibitors of human lactate dehydrogenase. L-lactate dehydrogenase A chain (Homo sapiens), P00338. purified LDHA, NADH/diaphorase-resazurin fluorescence; stronger effect = lower value. activity change, % (values are at about 110 or 230 µM). 480,000 tested, 0.15% active; in the data active = activity change below about -30%; inconclusive = mostly about -25% to -30%;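 note: plate controls were DMSO wells for no effect and wells without enzyme for full effect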
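Resorufin fluorescence (ex540/em590), read at 0 and 20 min after diaphorase/resazurin addition, reports the NADH left after a 5 min room-temperature reaction of 2 nM human LDH5 with 0.06 mM NADH and 0.2 mM pyruvate.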
PTHR1 ag: qHTS for PTHR1 Agonists: Primary Screen; Parathyroid hormone/parathyroid hormone-related peptide receptor (Homo sapiens), Q03431; 410,000 tested, 0.075% active; AID 743266, 2014; HEK293 GP2 PTHR1 cells, GloSensor cAMP luminescence, 1 h; Potency, µM (titrated, usually from 115 µM), inactives show at the highest dose activation, hits mostly activators; note: potency is the fitted concentration of half-maximal effect; nearly all actives have a fitted effect of over 55% in size
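HEK-293-derived GP2 cells expressing PTHR1 and a GloSensor cAMP reporter, 3,000/well, plated overnight, given luciferin plus IBMX (each 0.5 mM as added) for 1 h at 37 °C, then compound for 1 h at 37 °C. Luminescence was read after 15 min at room temperature.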
IDH1 R132H inh: qHTS for Inhibitors of mutant isocitrate dehydrogenase 1 (IDH1): qHTS; 390,000 tested, 0.093% active; IDH1-R132H enzyme, NADPH consumption, diaphorase/resazurin fluorescence; Isocitrate dehydrogenase [NADP] cytoplasmic (Homo sapiens), O75874; Potency, µM (highest dose often 76.6 µM), without a hit: top-dose activity change, negative = inhibition, actives largely listed as inhibitors; note: potency is the fitted concentration of half-maximal effect; % is set by controls: 0 for no effect and ±100 for the full control effect; nearly all actives have a fitted effect of over 65% in size
Target sequence (O75874 whole entry R132H, stated change not applied): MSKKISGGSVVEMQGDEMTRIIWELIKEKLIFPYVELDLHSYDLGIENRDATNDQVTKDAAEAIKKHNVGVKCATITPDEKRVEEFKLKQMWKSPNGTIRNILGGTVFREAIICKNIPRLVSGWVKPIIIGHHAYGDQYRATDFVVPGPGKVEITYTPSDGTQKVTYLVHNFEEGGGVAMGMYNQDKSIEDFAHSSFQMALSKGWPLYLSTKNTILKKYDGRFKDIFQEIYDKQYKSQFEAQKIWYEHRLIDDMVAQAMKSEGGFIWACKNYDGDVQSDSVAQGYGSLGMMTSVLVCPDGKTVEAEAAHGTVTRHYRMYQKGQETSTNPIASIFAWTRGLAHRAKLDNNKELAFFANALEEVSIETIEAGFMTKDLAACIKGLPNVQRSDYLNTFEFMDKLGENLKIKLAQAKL
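IDH1-R132H (0.5 ug/mL dispensed) in pH 7.5 Tris buffer was preincubated 30 min with compound, then given a substrate mix of 0.016 mM NADPH and 2 mM alpha-KG for 80 min at room temperature; remaining NADPH was read by diaphorase/resazurin fluorescence.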
GLP1R cytotox: qHTS of GLP-1 Receptor Inverse Agonists: Cytotox Screen | HEK293 cAMP-luciferase reporter cells, luminescence, 24 h | Potency, µM (series often up to 38.3 µM), for the others: at the highest dose activity change, negative = inhibition, usual class: inhibitors | 410,000 tested, 0.13% active;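 note: loss of luciferase light is scored as toxicity; potency is the fitted concentration of half-maximal effect; % is set by controls: 0 for no effect and ±100 for the full control effect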
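To flag toxic compounds, the library was rerun on cells for 24 hr at 37 deg C and 5% CO2. Viability-linked luminescence was captured 12 min after adding luciferase detection reagent.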
GLP1R ag: qHTS of GLP-1 Receptor Agonists. Glucagon-like peptide 1 receptor (Homo sapiens), P43220. HEK293 GLP-1R CRE-luciferase, luminescence, 4-6 h; cells express a hypersensitive GLP-1R form. Potency, µM (top dose mostly 45.6 µM), without a hit: at the top dose activation, hits mostly activators. 380,000 tested, 0.007% active. AID 624172, 2012; note: potency is the fitted concentration of half-maximal effect; % of control where 0% means no effect
GLP1R inv ag: qHTS of GLP-1 Receptor Inverse Agonists (Inhibition Mode); 410,000 tested, 1.6% active; Potency, µM (highest dose often 38.3 µM), for inactives: at the highest dose activity change, negative = inhibition, usual class: inhibitors; HEK293 GLP-1R CRE-luciferase, luminescence, 24 h; GLP-1R form is constitutively active; AID 624417, 2012; Glucagon-like peptide 1 receptor (Homo sapiens), P43220; note: potency is the fitted concentration of half-maximal effect; % is set by controls: 0 for no effect and ±100 for the full control effect; nearly all actives have a fitted effect of over 55% in size
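Stable HEK293 clone (constitutively active GLP-1R + cAMP-response luciferase); 200 cells/uL plated, 12 h pre-culture, compound 24 hr, 37 deg C/5% CO2; detection reagent 12 min RT; luminescence.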
* = called active by the depositor; i = inactive; ? = inconclusive; · = not tested or not shown; [ ] = another dose, or the depositor's remark. Compounds with a hit are over-represented: about 1.7% of the library has one in this group of screens. Unless noted, calls come from the whole dose curve; as a rule, active = well fitted curve in the direction sought with a large enough effect; inconclusive = small, poorly fitted or top-dose-only effect, or another doubt; inactive = no such curve, though single readings can be large; an effect the other way counts as inactive or inconclusive.

SMILES	LDHA inh	PTHR1 ag	IDH1 R132H inh	GLP1R cytotox	GLP1R ag	GLP1R inv ag
Cc1ccc(C(=O)Nc2ccc(S(=O)(=O)O)c3cc(S(=O)(=O)O)cc(S(=O)(=O)O)c23)cc1NC(=O)c1cccc(NC(=O)Nc2cccc(C(=O)Nc3cc(C(=O)Nc4ccc(S(=O)(=O)O)c5cc(S(=O)(=O)O)cc(S(=O)(=O)O)c45)ccc3C)c2)c1	-94*	·	·	·	27%	·
COc1ccc(-c2nc(Cn3nnc(C(=O)Nc4ccccc4F)c3N)c(C)o2)cc1OC	-7	·	·	·	·	·
CCOC(=O)c1cc(-c2ccc(OC)cc2)n(CCC(=O)Nc2ccccc2OC)c1C	1	i	27%	2%	·	?
COc1cccc(NC(=O)c2cc3c(=O)n4ccccc4nc3n2C)c1	13	·	·	·	·	·
COc1ccc(N2CCN(CC(O)COC(c3ccc(F)cc3)c3ccc(F)cc3)CC2)cc1 (stereo unspecified)	-8	-35%	-1%	-25%	-1%	?
O=C(CSc1nccn1-c1cccc(C(F)(F)F)c1)Nc1cccc(F)c1	11	·	·	·	·	·
O=C(COc1ccc(-c2nnc(N3CCCCC3)c3ccccc23)cc1)N1CCCCC1	2	-17%[57.5 µM]	-4%	0%	2%	10µM*
CC(C)=C1C(=O)NN(c2ccc(C)c(Cl)c2)C1=O	7	-15%	-3%	12%	-34%	?
Cc1ccc(-n2c(SCC(=O)Nc3ccc(F)c(Cl)c3)nc3c(=O)[nH]cnc32)cc1	-21	·	·	·	·	·
O=C(/C=C/c1ccccc1Cl)Nc1cccc(S(=O)(=O)NC2=NCCCCC2)c1	1	-21%	9%	-5%	9%	10µM*
CCC(C)Sc1ccc(-c2nc3ccc(C)cn3c2NC2CCCCC2)cc1 (stereo unspecified)	1	-11%	-10%	2%	5%	1%
Cc1cccc(N2CCN(C(=O)C3CCCN(S(=O)(=O)c4c(C)noc4C)C3)CC2)c1C (stereo unspecified)	-1	-36%	4%	-9%	-4%	7.9µM*
CC(=O)c1c(OCCC(C)C)ccc2c(C)cc(=O)oc12	1	·	·	·	·	·
CCCCCCCCN1C(=O)[C@H](CC(=O)NCc2ccc(C)o2)C[C@@]2(C(=O)OC)CC(C)(C)CC=C12	6	-22%	·	-4%	·	?
CCOc1ccc(OCCNC(=O)c2cc(C3CC3)nc3c2cnn3C(C)C)cc1	2	-37%	2%	-10%	1%	8.9µM*
O=C1C(Cc2ccccc2)Nc2ncnc(N3CCN(c4ccccc4)CC3)c2N1Cc1ccc(Cl)cc1 (stereo unspecified)	-14	-24%	0%	34%	-4%	11µM*
CSc1ccc(CNC23CC4CC(CC(O)(C4)C2)C3)cc1	5	·	·	·	·	·
O=C1C(Cc2ccccc2)Nc2ncnc(N3CCCCC3)c2N1Cc1ccc(Cl)cc1 (stereo unspecified)	-1	-70%	-15%	0%	4%	13µM*
CN(C)S(=O)(=O)c1cc(NC(=O)c2nn(-c3ccccc3)c(=O)c3ccccc23)ccc1Cl	-1	·	·	·	·	·
COc1ccc(/C=C/CN2CCCC(CO)(Cc3cccc(Cl)c3)C2)cc1 (stereo unspecified)	0	i	-2%	?	22%	3.2µM*
CCCCc1c(C)[nH]n(-c2nc(C)c(C(=O)Nc3cccc(OC)c3)s2)c1=O	-36*	·	·	·	·	·
CCN1C(=O)[C@H]2[C@@H](c3ccc(-c4cccc(Cl)c4)cc3)N[C@@](CC(C)C)(C(=O)OC)[C@H]2C1=O	-4	-25%	-9%	-14%	11%	-14%
O=C(NCc1ccncc1)c1ccc(Cl)c(S(=O)(=O)N2CCCCC2)c1	3	-19%	7%	0%	0%	-16%
O=C1c2ccccc2CCCC12N=NCC2c1cccc2ccccc12 (stereo unspecified)	-17	i	1%	13%	0%	7.1µM*
COc1ccc(C(NC(C)=O)c2ccc3cccnc3c2O)c(OC)c1 (stereo unspecified)	11	i	-11%	?	0%	3.5µM*
SMILES	LDHA inh	PTHR1 ag	IDH1 R132H inh	GLP1R cytotox	GLP1R ag	GLP1R inv ag
COc1cc(CNC(C)(C)CO)cc(Cl)c1OCc1cccs1	2	·	·	·	·	·
O=C(NNC(=O)c1ccccc1OCc1ccccc1)c1ccccc1F	-5	-5%	1%	1%	15%	?
CN(Cc1ccccc1Cl)S(=O)(=O)c1cccc2nsnc12	6	·	·	·	·	·
CCCc1ccc(S(=O)(=O)N2CCN(C(C)C(=O)NCc3ccc(OC)cc3)CC2)cc1 (stereo unspecified)	-8	-63%	-3%	-6%	-2%	10µM*
Cc1ccc(C(=O)CCC(=O)NCc2ccccc2)cc1	-8	-6%	7%	7%	-2%	-5%
Cc1cccc(Cn2c(-c3cccc(Br)c3)nc3ccccc32)c1	3	i	-4%	8%	·	10µM*
CC(C)(C)[C@@H]1CCC(=O)N(CC[C@H](Sc2ccccc2)c2ccccc2)CC1	4	-50%	8%	?	2%	4.5µM*
Cc1cccc(NC(=O)C2(C)CC3c4ccccc4C2c2ccccc23)c1C (stereo unspecified)	-2	-11%	-1%	10%	-14%	10µM*
Cc1ccc(N(Cc2cccs2)C(=O)COc2cccc(C)c2)cc1	2	-31%	-4%	5%	·	?
Cc1cc(N2CCOCC2)nc2ccc(NC(=O)CCC(=O)N3CCCCC3)cc12	20	i	0%	2%	-1%	?
COc1ccc(Nc2c3c(nc4ccccc24)CCC3)cc1	1	-12%	1%	7.9µM*	4%	1.8µM*
O=c1oc(-c2ccc(F)cc2)nn1CC(O)COc1ccc2ccccc2c1 (stereo unspecified)	-30*	·	·	·	·	·
COc1cccc(NC(=O)N2CCN(c3cccc(C)c3)C(C)C2)c1 (stereo unspecified)	1	-3%[57.5 µM]	2%	-8%	1%	10µM*
COc1cc(C2c3c(-c4ccccc4)n[nH]c3C(=O)N2c2ccc(C(=O)O)cc2)ccc1O (stereo unspecified)	-6	-21%	7%	10%	7%	11%
CCCCCC1CCC(c2ccc(C(=O)O)cc2)CC1 (stereo unspecified)	9	·	·	·	·	·
CC1(C)O[C@H]2[C@@H](O1)[C@@H](C(=O)O)O[C@@H]1OC(C)(C)O[C@@H]12	2	·	·	·	·	·
